Experimental findings from PubChem BioAssay (NCATS) are described below.

Molecules are shown by their SMILES. Results filed as inconclusive are left out. A number with no mark means an inactive call. Activity calls are given as the source filed them. Calls follow the shape of the dose curve; as a rule, active = well fitted curve in the direction sought with a large enough effect; inconclusive = small, poorly fitted or top-dose-only effect, or another doubt; inactive = no such curve, though single readings can be large; an effect the other way counts as inactive or inconclusive.
Potency is read from the fitted curve at half-maximal effect.

One assay addresses Aldehyde dehydrogenase, mitochondrial (Homo sapiens) (UniProt P05091). Put plainly: qHTS for Inhibitors of the Aldehyde Dehydrogenase Family (ALDH2) Primary screen (AID 2061308). Also: nearly all actives have a fitted effect of over 55% in size.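 As to activity change, negative = inhibition: plate controls were vehicle for no effect and reference inhibitor for full effect.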 To be noted: ALDH2 enzyme inhibition qHTS, 1536-well; series mostly up to 56 µM; activity change, negative = inhibition: at the top concentration.
`N#Cc1c(-c2cccc(Cl)c2)no[n+]1[O-]`: the Potency is 8.91 µM (active).
As for `C=C1[C@@H](OC(C)=O)CC[C@@]2(C)[C@@H](OC(C)=O)[C@H](OC(C)=O)C3=C(C)C[C@H](OC(=O)C(C)CC)[C@@H]([C@@H](OC(C)=O)[C@H]12)C3(C)C` (stereo not given in full), the Potency is 2.51 µM (active).
With `CN(C)c1ccc(C(=O)NCC(=O)OC(C(=O)Nc2cc(C(F)(F)F)ccc2Cl)c2ccccc2)cc1` (stereo not given), the “activity change, negative = inhibition” value is -12.9%.
Same read-out and setting: under `NC(=O)C1CCN(c2nc(-c3cc4ccccc4o3)cs2)CC1` stands 13.5%.
Consider `COc1ccc(C2Oc3ccccc3C(=O)N2Cc2ccccc2)cc1COc1ccc(NC(C)=O)cc1` (stereo not given), for which the “activity change, negative = inhibition” value is -16.1%.
Take `N#Cc1cnc(NS(=O)(=O)c2ccc(NC(=O)Cc3ccc(Cl)c(Cl)c3)cc2)s1`: the “activity change, negative = inhibition” value was 7.91%.
On the same count and under the same terms, the figure for `Nc1ccc(Nc2cc(O)c3ncccc3c2)cc1` is -24.4%.
Still for that read-out and setting: under `Cc1ccc(CN(C)c2ncnc3ccc(-c4ccc(C#N)n4C)cc23)o1` stands -14.2%; under `NC(=O)C1CCN(c2nccc(-c3ccc4c(c3)OCCCO4)n2)CC1`, -11.6%.
Consider `CN(C)[C@H]1CCN(c2cccc(Nc3nn4c(=O)c5ccccc5nc4s3)c2)C1`, for which the Potency result is “inactive”.
Consider `Nc1nccc(-c2c(-c3ccc(F)cc3)ncn2C2CCCCC2)n1`, for which the “activity change, negative = inhibition” value was -29.8%.
Same read-out and setting: under `COc1ccc(C2=Nn3c(nnc3-c3ccccc3OC)SC2)cc1` stands 5.08%.
With `Cc1ccc(CN(C)c2ccc(N3CCN(C)CC3)cc2)cc1`, the Potency was 10 µM (active).
For the compound `c1nc(NCC2CC2)c2cc(-c3ccc4c(c3)OCO4)ccc2n1`, the “activity change, negative = inhibition” value is -15.6%.
The same measure, in the same setting: under `CCCCN1C(=O)c2ccccc2NC1c1ccc(OC)c(COc2ccc(NC(C)=O)cc2)c1` (stereo not given) stands 0.582%.
For the compound `CC(=O)Nc1sc2c(c1-c1nc3ccccc3s1)CN(C(C)C)C2`, the Potency entry was “inactive”.
Take `C/C(=C\c1cccc(C(F)(F)F)c1)C1Nc2cccc3cccc(c23)N1`: the “activity change, negative = inhibition” value is -7.94%.
Still for that read-out and setting: under `Cc1cc(-c2nnc3n2CCCCC3)c(C)n1-c1cccc2ccccc12` stands -19.1%; under `CC(C)(Nc1nc(-c2ccccc2C(F)(F)F)nc2ccccc12)c1ccc(-c2cccc(C(F)(F)F)c2)cc1`, -5.01%.
Same read-out and setting: under `O=c1[nH]c(CN2CCOCC2)nc2sc3c(c12)CCCC3` stands 0.379%; under `CNc1oc(-c2c[nH]c3ccccc23)nc1C#N`, -5.23%.
`CN(C)CCCNC(=O)c1ccc(-c2cnc3c(O)cccc3c2)cc1`: the “activity change, negative = inhibition” value was 13.6%.
Take `COc1ccc(C2Nc3ccccc3C(=O)N2Cc2ccncc2)cc1COc1ccc(NC(C)=O)cc1` (stereo not given): the “activity change, negative = inhibition” value was -11.2%.
Still for that read-out and setting: under `O=C([C@@H]1CCCN(c2ccc3[nH]c(C4(n5cc(Cl)cn5)CC4)nc3n2)C1)N1CCCC1` stands -22.4%.
Take `CCOc1ccc(CCNC(=O)c2cc3c(s2)CCC3)cc1OCC`: the “activity change, negative = inhibition” value is 12%.
For `c1csc(CNc2ccc(N3CCOCC3)cc2)c1`, the “activity change, negative = inhibition” value is -19.3%.
As to `Cc1ccc(S(=O)(=O)Nc2cc(C(F)(F)F)ccc2C(=O)Nc2nc(-c3ccccc3)cs2)cc1`, the Potency entry is “inactive”.
As for `Cc1ccc(-c2cnn(CC(=O)NCCc3ccccc3)c(=O)c2)cc1`, the “activity change, negative = inhibition” value is 0%.
On the same count and under the same terms, the figure for `O=C(Nc1nc(-c2ccccc2)cs1)c1ccncc1NS(=O)(=O)c1ccc(Cl)cc1` is -18.4%.
As for `Cc1ccc(NC(=O)CN2C(=O)N/C(=C\c3cccn3-c3ccc(C(=O)O)cc3)C2=O)cc1`, the Potency result was “inactive”.
On the same count and under the same terms, the figure for `N#Cc1cccnc1SC1=NS(=O)(=O)c2ccccc21` is 3.16 µM (active).
With `Cc1csc(CN(C)c2ncnc3ccc(-c4ccc5c(c4)OCO5)cc23)n1`, the “activity change, negative = inhibition” value was 5.37%.
`Nc1ccccc1OC1=NS(=O)(=O)c2ccccc21`: the Potency is 2.51 µM (active).
For the compound `Cc1ccc2nc3sc(C(=O)N4CCCCC4)cc3cc2c1`, the “activity change, negative = inhibition” value was -6.89%.
Regarding `O=C1Nc2ccccc2/C1=C/c1cccc(C(=O)O)c1`, the “activity change, negative = inhibition” value was 14.9%.
Still for that read-out and setting: the figure for `CN1C(=O)Cc2cc([S+](=O)([O-])N3CCN([S+](=O)([O-])c4c(F)cccc4F)CC3)ccc21` is -6.94%; for `COc1ccc(C2Nc3ccccc3C(=O)N2Cc2ccc(-c3ccccc3)cc2)cc1COc1ccc(NC(C)=O)cc1` (stereo not given) it is -3.41%.
Still for that read-out and setting: the figure for `CNC(=O)C1CCN(c2nc(-c3ccc(Br)cc3)cs2)CC1` is -3.29%.
The same measure, in the same setting: under `Cc1ccc(OCCn2c3c(c4ccccc42)CN(C(=O)C2CCCCC2)CC3)cc1` stands 0.701%; under `O=C(OCC#CCSc1nnc(-c2cccc3ccccc23)o1)c1ccncc1`, -18.3%.

Another assay concerns the target Retinaldehyde dehydrogenase 3 (Homo sapiens) (UniProt P47895). Put plainly: qHTS for Inhibitors of the Aldehyde Dehydrogenase Family (ALDH1A3) Confirmatory screens (AID 2061311). Also: nearly all actives have a fitted effect of over 60% in size. As to activity change, negative = inhibition: % is scaled to controls: 0 for no effect and ±100 for the full control effect. The following applies: ALDH inhibition qHTS; series mostly up to 46 µM; activity change, negative = inhibition: at the top concentration.
As for `C=C1[C@@H](OC(C)=O)CC[C@@]2(C)[C@@H](OC(C)=O)[C@H](OC(C)=O)C3=C(C)C[C@H](OC(=O)C(C)CC)[C@@H]([C@@H](OC(C)=O)[C@H]12)C3(C)C` (stereo not given in full), the “activity change, negative = inhibition” value was -13.1% [at 16.6 µM].
`CN(C)c1ccc(C(=O)NCC(=O)OC(C(=O)Nc2cc(C(F)(F)F)ccc2Cl)c2ccccc2)cc1` (stereo not given): the Potency is 11.3 µM (active).
Regarding `NC(=O)C1CCN(c2nc(-c3cc4ccccc4o3)cs2)CC1`, the “activity change, negative = inhibition” value was -16.7%.
Still for that read-out and setting: under `N#Cc1cnc(NS(=O)(=O)c2ccc(NC(=O)Cc3ccc(Cl)c(Cl)c3)cc2)s1` stands -15.8%.
In the case of `Nc1ccc(Nc2cc(O)c3ncccc3c2)cc1`, the Potency is 0.712 µM (active).
Same read-out and setting: the figure for `Cc1ccc(CN(C)c2ncnc3ccc(-c4ccc(C#N)n4C)cc23)o1` is 22.4 µM (active).
As to `NC(=O)C1CCN(c2nccc(-c3ccc4c(c3)OCCCO4)n2)CC1`, the Potency is 12.7 µM (active).
Still for that read-out and setting: under `CN(C)[C@H]1CCN(c2cccc(Nc3nn4c(=O)c5ccccc5nc4s3)c2)C1` stands 3.18 µM (active).
As for `Nc1nccc(-c2c(-c3ccc(F)cc3)ncn2C2CCCCC2)n1`, the “activity change, negative = inhibition” value is -1.52%.
`Cc1ccc(CN(C)c2ccc(N3CCN(C)CC3)cc2)cc1`: the Potency is 20.1 µM (active).
As for `c1nc(NCC2CC2)c2cc(-c3ccc4c(c3)OCO4)ccc2n1`, the result was inactive.
On to `CCCCN1C(=O)c2ccccc2NC1c1ccc(OC)c(COc2ccc(NC(C)=O)cc2)c1` (stereo not given), for which the Potency was 12.6 µM (active).
`CC(=O)Nc1sc2c(c1-c1nc3ccccc3s1)CN(C(C)C)C2`: the “activity change, negative = inhibition” value is -10.2%.
Regarding `C/C(=C\c1cccc(C(F)(F)F)c1)C1Nc2cccc3cccc(c23)N1`, the Potency is 11.3 µM (active).
`Cc1cc(-c2nnc3n2CCCCC3)c(C)n1-c1cccc2ccccc12`: the activity change, negative = inhibition is -18.8% [at 0.022 µM].
The same measure, in the same setting: the figure for `CC(C)(Nc1nc(-c2ccccc2C(F)(F)F)nc2ccccc12)c1ccc(-c2cccc(C(F)(F)F)c2)cc1` is -15.2%.
Consider `O=c1[nH]c(CN2CCOCC2)nc2sc3c(c12)CCCC3`, for which the “outcome” value was “inactive; activator”.
As to `O=C([C@@H]1CCCN(c2ccc3[nH]c(C4(n5cc(Cl)cn5)CC4)nc3n2)C1)N1CCCC1`, the “activity change, negative = inhibition” value was -16.1%.
For `Cc1ccc(S(=O)(=O)Nc2cc(C(F)(F)F)ccc2C(=O)Nc2nc(-c3ccccc3)cs2)cc1`, the “activity change, negative = inhibition” value was -8.25%.
`Cc1ccc(-c2cnn(CC(=O)NCCc3ccccc3)c(=O)c2)cc1`: the Potency is 14.1 µM (active).
For the compound `Cc1ccc(NC(=O)CN2C(=O)N/C(=C\c3cccn3-c3ccc(C(=O)O)cc3)C2=O)cc1`, the “activity change, negative = inhibition” value was -0.158%.
For `N#Cc1cccnc1SC1=NS(=O)(=O)c2ccccc21`, the Potency was 1.27 µM (active).
With `Cc1csc(CN(C)c2ncnc3ccc(-c4ccc5c(c4)OCO5)cc23)n1`, the Potency is 25.1 µM (active).
Still for that read-out and setting: under `Cc1ccc2nc3sc(C(=O)N4CCCCC4)cc3cc2c1` stands 12.7 µM (active); under `O=C1Nc2ccccc2/C1=C/c1cccc(C(=O)O)c1`, 4 µM (active).
Consider `CN1C(=O)Cc2cc([S+](=O)([O-])N3CCN([S+](=O)([O-])c4c(F)cccc4F)CC3)ccc21`, for which the “activity change, negative = inhibition” value is -15.5%.
For the compound `COc1ccc(C2Nc3ccccc3C(=O)N2Cc2ccc(-c3ccccc3)cc2)cc1COc1ccc(NC(C)=O)cc1` (stereo not given), the Potency was 11.2 µM (active).
On to `CNC(=O)C1CCN(c2nc(-c3ccc(Br)cc3)cs2)CC1`, for which the “activity change, negative = inhibition” value is -3.18%.
On to `Cc1ccc(OCCn2c3c(c4ccccc42)CN(C(=O)C2CCCCC2)CC3)cc1`, for which the Potency is 11.3 µM (active).
Still for that read-out and setting: under `O=C(OCC#CCSc1nnc(-c2cccc3ccccc23)o1)c1ccncc1` stands 2.01 µM (active).
